Screening results as filed in PubChem BioAssay.
ELG1 genotoxic = qHTS screen for small molecules that induce genotoxicity in human embryonic kidney (HEK293T) cells expressing luciferase-tagged ELG1; HEK293T ELG1-luciferase reporter, luminescence, 16 h; Potency, µM (top dose mostly 46 µM), without a hit: at the highest dose activity change, positive = activation, most hits filed as activators; 330,000 tested, 1.3% active; AID 504466, 2011; further: % of control where 0% means no effect; nearly all actives have a fitted effect of over 60% in size
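HEK293T cells expressing luciferase-tagged ELG1 were treated with compound or DMSO for 16 hr at 37°C. Luciferase activity was then read after 30 min with ONE-Glo at room temperature; rising signal flags genetic stress.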
FLuc counter = qHTS profiling assay for firefly luciferase inhibitor/activator using purifed enzyme and Km concentrations of substrates (counterscreen for miR-21 project); Luciferin 4-monooxygenase (Photinus pyralis), P08659; purified FLuc, Km substrates, luminescence inhibition; Potency, µM (highest dose often 57.5 µM), without a hit: top-dose activity change, negative = inhibition, actives largely listed as inhibitors; 360,000 tested, 6.9% active;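 further: plate controls were vehicle for no effect and reference inhibitor for full effect; nearly all actives have a fitted effect of over 55% in size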
Target sequence (P08659 whole entry, looked up): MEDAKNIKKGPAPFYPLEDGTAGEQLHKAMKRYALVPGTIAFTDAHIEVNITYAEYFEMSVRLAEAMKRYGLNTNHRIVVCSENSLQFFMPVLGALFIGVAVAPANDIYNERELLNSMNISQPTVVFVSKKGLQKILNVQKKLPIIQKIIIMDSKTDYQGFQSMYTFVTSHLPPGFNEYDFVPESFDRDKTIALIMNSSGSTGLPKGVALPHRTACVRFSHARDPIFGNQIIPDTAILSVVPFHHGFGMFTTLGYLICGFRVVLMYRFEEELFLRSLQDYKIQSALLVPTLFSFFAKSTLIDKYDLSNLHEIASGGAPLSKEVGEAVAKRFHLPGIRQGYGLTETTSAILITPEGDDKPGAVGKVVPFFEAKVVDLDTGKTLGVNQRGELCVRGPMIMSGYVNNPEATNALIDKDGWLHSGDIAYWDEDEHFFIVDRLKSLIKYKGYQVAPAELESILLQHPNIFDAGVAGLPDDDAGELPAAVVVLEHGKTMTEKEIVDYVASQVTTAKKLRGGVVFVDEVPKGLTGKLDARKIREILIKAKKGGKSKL
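Purified P. pyralis luciferase, 10 nM final, with Km-level 10 uM D-luciferin and 10 uM ATP in 50 mM Tris acetate pH 7.5, 10 mM Mg acetate, 0.01% Tween-20, 0.05% BSA; 6-point qHTS titration about 60 µM downward; luminescence read.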
SMN2 splice up = qHTS Assay for Enhancers of SMN2 Splice Variant Expression; HEK293 SMN2-luciferase splicing reporter, luminescence, 30-36 h; Potency, µM (doses to about 46.1 µM), inactives show top-dose activity change, positive = activation, actives largely listed as activators; 210,000 tested, 2.8% active; AID 1458, 2008; further: % of control where 0% means no effect; nearly all actives have a fitted effect of over 55% in size
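HEK293 cells carry an SMN2 minigene-luciferase reporter in which exon 7 inclusion puts luciferase in frame. Cells were seeded at 2000 cells/well, attached for 10-12 hours, then exposed to compounds for 30-36 hours at 37C before ONE-Glo luminescence.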
NPC1 prom act = qHTS Assay for NPC1 Promoter Activators | Huh7 NPC1 promoter luciferase reporter, 24 h | Potency, µM (doses to about 9.22 µM), without a hit: top-dose activation, most hits filed as activators | 320,000 tested, 2.4% active; further: % of control where 0% means no effect; nearly all actives have a fitted effect of over 60% in size
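In 1536-well qHTS, Huh7 cells harboring an NPC1 promoter–luciferase construct received compound for 24 h; activation was quantified by luminescence following luciferase reagent addition.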
Rab9 promoter act = qHTS Assay for Rab9 Promoter Activators | 320,000 tested, 2.8% active | Potency, µM (titrated, usually from 9.22 µM), for the others: top-dose activation, negative = inhibition, hits mostly activators | Huh7 Rab9 promoter-luciferase reporter, luminescence, 24 h; further: % of control where 0% means no effect; nearly all actives have a fitted effect of over 60% in size
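Promoter activation is measured as luciferase luminescence in Huh7 cells stably transfected with a Rab9 promoter–luciferase construct, following 24 h compound exposure at 37 °C and 10 min reagent incubation at ambient temperature.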
Numbers without * were called inactive; ? = inconclusive; . = no result given; [ ] = dose if it differs, or a comment. Hits are enriched below; roughly 7.4% of the tested compounds scored in any of these assays. The call rests on the fitted dose curve; in most records, active means well fitted curve in the direction sought with a large enough effect; inconclusive means small, poorly fitted or top-dose-only effect, or another doubt; inactive means no such curve, though single readings can be large; an effect the other way counts as inactive or inconclusive. Potency means the concentration at half of the fitted maximal effect.

SMILES	ELG1 genotoxic	FLuc counter	SMN2 splice up	NPC1 prom act	Rab9 promoter act
C#CCSc1nnc(-c2ccc(OC)cc2)o1	10.3µM*	7.57µM*	?	2.82µM*	2.82µM*
c1ccc(-c2cn3c4c(sc3n2)CCCC4)cc1	0.082µM*	0.151µM*	?	0.447µM*	0.501µM*
COc1ccc(CCNC(=O)c2cc(Sc3cccc(Cl)c3)nc3ccccc23)cc1OC	.	0.1%	.	.	.
COc1ccc(C(=O)Nc2ccc3ncccc3c2)cc1	0.651µM*	0.426µM*	.	0.282µM*	0.282µM*
CN(C)c1ccc(CNC(=O)C2CCN(Cc3cc4ccccc4n3Cc3ccccc3)CC2)cc1	.	4.9%	.	.	.
Cc1csc(NC(=O)c2oc3ccccc3c2C)n1	?	1.69µM*	.	3.16µM*	3.55µM*
Cn1c(C(=O)NCC2CCCO2)cc2c(=O)[nH]c3ccccc3c21 (stereo unspecified)	0.7%	9.1%	5.9%	-6.6%	2.6%
O=C1CC(c2nc3ccccc3[nH]2)CN1c1ccccc1 (stereo unspecified)	-5.2%	-0.1%	-4.5%	3.3%	2.0%
Oc1cccc(N2Cc3ccccc3C2)c1	10.7%	?	.	-0.5%	-0.8%[1.84 µM]
O=C(O)c1cc(-c2ccc(/C=C3\NC(=O)N(c4ccc(Cl)cc4)C3=O)o2)ccc1Cl	0.3%	19µM*	-3.1%	-2.9%	-1.1%
COc1ccc(C(=O)c2oc3nc(C)cc(C)c3c2N)cc1	0.5%	12µM*	-8.7%	0.0%	17.6%
CC(=O)c1sc(NC(=O)C=C(C)C)nc1C	18.4µM*	?	20µM*	18.7%	28.3%
CCc1ccc2oc(-c3cc(NC(=O)c4cccnc4)cc(C)c3O)nc2c1	.	0.849µM*	11.6%	.	.
O=C(CSc1nnc(NC(=O)c2c(F)cccc2F)s1)NC1CCCC1	7.8%	0.6%	.	-0.2%	10.5%
Cc1nn(C)cc1CNC(=O)Nc1ccc(Cl)c(Cl)c1	13µM*	23.9µM*	-22.4%	3.16µM*	2.51µM*
COc1ccc(NC(=O)c2cc(-c3ccccc3Cl)on2)cc1	20.6%	8.49µM*	.	?	?
Cc1cc(NC(=O)CSc2cn(CCNC(=O)c3ccc(F)cc3)c3ccccc23)no1	0.0%	16.9µM*	-4.2%	1.4%	-0.5%
O=C(Nc1ccc2c(c1)OCCO2)NC1CCCCC1	1.64µM*	3.79µM*	10µM*	0.631µM*	0.562µM*
O=C(CSc1nc2ccccc2[nH]1)NCc1ccccc1	9.0%	-4.6%	.	25.9%	27.7%
CC(C)CCn1c(=O)c2cccnc2n(CC(=O)Nc2ccccc2)c1=O	.	1.5%	-2.9%	.	.
COc1cccc(NC(=O)Cn2nnc(C(=O)Nc3ccccc3)c2N)c1	-0.4%	?	-6.0%	0.6%	-5.6%
CC1CC2C3CC(F)C4=CC(=O)C=C[C@@]4(C)[C@@]3(F)C(O)C[C@]2(C)[C@]1(O)C(=O)COC(=O)C(C)(C)C (stereo partly specified)	.	.	4.4%	.	.
O=c1[nH]cnc2nn(-c3ccccc3)nc12	?	21.3µM*	?	?	?
COc1cc2c(cc1OC)/C(=C/C(=O)c1ccccc1)NCC2	11.9%	-17.8%	.	21.8%	-2.2%
COc1ccc(-n2nnnc2SCC(=O)NCCc2ccccc2)cc1	.	-2.0%	-7.9%	.	.
SMILES	ELG1 genotoxic	FLuc counter	SMN2 splice up	NPC1 prom act	Rab9 promoter act
Cc1ccc(CNC(=O)CN2Cc3ccccc3C2=O)cc1	.	-11.0%	.	.	.
Cc1ccn2cc(CC(=O)O)nc2c1	0.9%	3.1%	.	-4.2%	3.5%
CCOC(=O)Cc1csc(NC(=O)c2ccc3ccccc3n2)n1	-6.8%	15.1µM*	.	1.58µM*	1µM*
CCCSCCCNC(=O)c1sc2nc(C)cc(C)c2c1-n1cccc1	.	-3.6%	.	.	.
Cc1csc(NC(=O)c2ccccc2O)n1	?	12µM*	2.3%	?	?
CC1CCc2c(sc(NC(=O)CSc3nnc(-c4ccccc4)o3)c2C#N)C1 (stereo unspecified)	9.4%	2.1%	8.6%	-2.4%	1.1%
Nc1c2c(=O)oc(-c3ccccc3)cc2nn1-c1ccccc1	?	4.78µM*	12.6µM*	?	0.708µM*
CC(=Nc1cccc(C)c1)c1sc2ccccc2c1O	9.2µM*	3.01µM*	12.6µM*	19.8%	?
Cc1ccc(Oc2ccc(C=O)cn2)cc1	-6.7%	-1.0%	-20.6%	0.1%	-6.9%
O=C(Nc1ccc2c(c1)OCCO2)c1cccc2nc3ccccc3nc12	-4.9%	?	-17.0%	-2.9%	-1.4%
COC(=O)c1ccc(CN2CCN(CC=C(C)C)C(CCO)C2)cc1 (stereo unspecified)	1.6%	16.9µM*	.	-1.4%	-2.4%
Cc1cccc(NC(=O)c2sc(C)nc2C)c1	15.0%	23.9µM*	?	?	?
COc1ccc(-c2cc(C(=O)NCC3CCCO3)c3cc(C)ccc3n2)cc1 (stereo unspecified)	3.1%	2.13µM*	?	15.8%	20.6%
Cc1cccc(C(=O)N2c3ncnn3C3(CCCCC3)[C@@H]3CCCC[C@@H]32)c1	.	-9.0%	.	.	.
Cc1ccn2cc(-c3cccc(S(=O)(=O)N4CCCCC4)c3)nc2c1	-4.8%	19µM*	.	-5.9%	-0.8%
CCN=C1S/C(=C\c2ccc(N3CCOCC3)cc2C)C(=O)N1CC	-1.6%	-8.7%	-11.6%	-15.6%	-15.5%
CC1(C)CC(=O)C(N=Nc2ccc(Cl)cc2)=C(O)C1	?	4.78µM*	14.1µM*	-5.6%	4.6%
COc1cc(C=O)ccc1OCC(=O)Nc1cccc(S(=O)(=O)N(C)c2ccccc2)c1	0.6%	-18.3%	.	-2.4%	-0.1%
CC(C)(C)c1ccc(C(=O)N2CCCC(c3nc4c(nnn4Cc4cccc(F)c4)c(=O)[nH]3)C2)cc1 (stereo unspecified)	.	-15.2%	11.4%	.	.
CC(=O)c1c(C)n(-c2cccc(C)c2)c2ccc(OC(=O)COc3ccccc3)cc12	.	0.9%	-36.2%	.	.
COc1ccccc1C(=O)NC1=NC(c2ccc(Br)cc2)CC(=O)N1 (stereo unspecified)	.	4.78µM*	11.2µM*	.	.
COc1cc(C(=O)Nc2ccc(N(C)C)cc2)cc(OC)c1OC	?	3.01µM*	.	3.6%	23.6%
c1ccc2oc(-c3ccc4nc[nH]c4c3)nc2c1	20.6µM*	3.38µM*	12.6µM*	2.51µM*	1.58µM*
COc1ccc(/C=C2\SC(=S)N(CC3CCCO3)C2=O)cc1 (stereo unspecified)	9.6%	10.7µM*	.	6.0%	25.1%
O=C(N/C(=C/c1ccccc1)C(=O)N1CCCCC1)c1ccccc1	18.3µM*	7.57µM*	.	3.55µM*	2.82µM*
